Measurements as given in the supplement of paper PMC6555819.

Key:
Assay in all cases: PBM binding z-score (relative to random genomic background probes); higher = stronger binding; sequences stand for … in GC…GCGATTGACAGCGTAGAATGAAGG
[1] = system: PPARg:RXRa DBDmut IVT, anti-RXR (DBD mutation: RXRa K156A/R161A, NR concentration 270 nM, RXRa partner concentration 90 nM)
Outline: (§1)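 Random background probes are the reference for binding z-scores. These scores derive from regression-normalized fluorescence on custom Agilent 4×180K protein-binding microarrays incubated 1 h with ligand-free nuclear receptor dimers. Binding was detected with antibodies against each partner (one per run).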

[2] = system: PPARg:RXRa IVT, anti-PPARg (NR concentration 270 nM, RXRa partner concentration 90 nM)
Outline: as §1

[3] = system: PPARg DBDmut:RXRa IVT, anti-PPARg (DBD mutation: PPARg1 K132A/R137A, NR concentration 270 nM, RXRa partner concentration 90 nM)
Outline: as §1

[4] = system: PPARg DBDmut IVT, anti-PPARg (DBD mutation: PPARg1 K132A/R137A, NR concentration 270 nM)
Outline: as §1

[5] = system: PPARg homodimer (NR concentration 180 nM)
Outline: as §1

[6] = system: PXR:RXRa (NR concentration 270 nM, RXRa partner concentration 90 nM)
Outline: as §1

[7] = system: PXR homodimer (NR concentration 270 nM)
Outline: as §1

[8] = system: RARa:RXR (NR concentration 270 nM, RXRa partner concentration 90 nM)
Outline: as §1

[9] = system: RARa homodimer (NR concentration 270 nM)
Outline: as §1

[10] = system: RARb:RXRa (NR concentration 270 nM, RXRa partner concentration 90 nM)
Outline: as §1

[11] = system: RARb homodimer (NR concentration 270 nM)
Outline: as §1

[12] = system: RARg:RXRa (NR concentration 270 nM, RXRa partner concentration 90 nM)
Outline: as §1

[13] = system: RARg homodimer (NR concentration 270 nM)
Outline: as §1

[14] = system: RXRa DBDmut IVT, anti-RXR (DBD mutation: RXRa K156A/R161A, NR concentration 90 nM)
Outline: as §1

[15] = system: RXRa homodimer (NR concentration 180 nM)
Outline: as §1

[16] = system: THRa:RXRa (NR concentration 90 nM, RXRa partner concentration 90 nM)
Outline: as §1

[17] = system: THRa homodimer (NR concentration 90 nM)
Outline: as §1

[18] = system: VDR:RXRa (NR concentration 270 nM, RXRa partner concentration 90 nM)
Outline: as §1

[19] = system: VDR homodimer (NR concentration 270 nM)
Outline: as §1

Sequence | PBM binding z-score [1] | PBM binding z-score [2] | PBM binding z-score [3] | PBM binding z-score [4] | PBM binding z-score [5] | PBM binding z-score [6] | PBM binding z-score [7] | PBM binding z-score [8] | PBM binding z-score [9] | PBM binding z-score [10] | PBM binding z-score [11] | PBM binding z-score [12] | PBM binding z-score [13] | PBM binding z-score [14] | PBM binding z-score [15] | PBM binding z-score [16] | PBM binding z-score [17] | PBM binding z-score [18] | PBM binding z-score [19]
GCTTACGGCTCAAAGGTTATAGCATGAATAGAAT | -0.386 | 0.149 | -0.0168 | 0.142 | 0.0753 | 1.47 | -0.195 | 2.06 | 0.137 | 1.21 | 1.05 | 1.29 | 0.586 | 0.213 | 1.93 | 1.21 | -0.314 | 0.88 | -0.204
CCTATTAGTTGCCCATAAGGGCAACCGAAGCTCG | -0.00448 | 0.926 | 0.125 | 1.13 | 0.921 | 0.597 | 0.552 | 0.824 | 1.45 | 1.29 | 1.75 | 0.539 | 0.688 | 0.215 | 0.507 | 1.65 | 1.67 | 0.653 | 0.922
TCGTGTAGATCAAGCAGGTTAAGAAAGCCTGAGT | 1.24 | -0.0546 | -0.931 | -0.429 | 0.148 | 0.421 | 0.251 | 0.318 | 0.0709 | 0.0461 | -0.0651 | -0.125 | -0.344 | 0.445 | 0.247 | 0.168 | -0.744 | 0.56 | -0.0255
ATATGTAGTTTAAGGGTCATTCAGGTTGGTTCGC | 1.53 | 3.45 | 1.66 | 1.44 | 3.5 | 5.01 | 3.06 | 4.34 | 2.87 | 3.42 | 3.9 | 3.91 | 2.88 | 2.39 | 4.82 | 3.37 | 1.71 | 5.34 | 4.96
TCTTGTAGATCAATTGAGGTTAAGAAAGTGCGCT | 2.06 | 1.34 | 0.476 | 0.929 | 0.486 | 2.84 | 0.38 | 1.68 | 0.164 | 0.758 | 0.953 | 0.568 | 0.0458 | 1.05 | 0.886 | 3.84 | 0.878 | 1.86 | 0.579
CGTCCAAGGTCAGCAGGTCAGTGCAAGCGACGTG | 3.15 | 3.71 | -0.109 | -0.869 | 3.88 | 3.68 | 0.651 | 4.87 | 0.357 | 5.27 | 4.99 | 6.35 | 6.82 | 2.29 | 4.74 | 3.77 | 2.47 | 3.93 | 2.18
CCTCGGAGGACAGAAGGTCAGAGATGTCCGCTTT | -0.271 | 0.124 | -1.91 | -1.27 | 1.03 | 1.41 | 0.164 | 1.93 | 0.613 | 3.01 | 3.39 | 3.26 | 3.21 | -0.0318 | 1.74 | 2.05 | -0.116 | 1.28 | 0.382
